# ATXN2 expr inh: ATXN2 expression inhibition | AID 1745845 | HEK-293 ATXN2-luciferase reporter, luminescence, 24 h | Potency, µM (highest dose often 57 µM), inactives show top-dose activity change, negative = inhibition, most hits filed as inhibitors | 0.72% of 360,000 active; also: % is scaled to controls: 0 for no effect and ±100 for the full control effect; nearly all actives have a fitted effect of over 55% in size
#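 ATXN2-luciferase reporter cells (luciferase flanked by upstream and downstream ATXN2 gene portions) were treated 24 h at 37 °C with compounds at up to 57 uM. SteadyGlo luminescence gave expression; GF-AFC fluorescence gave viability.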
# S2 tox: cell viability loss in ATXN counter-screen. S2 cells (HEK-293 line with an ATXN2-luciferase reporter) viability, CellTiter-Fluor protease fluorescence, 24 h. Potency, µM (doses to about 56.7 µM), actives largely listed as cytotoxic. 0.49% of 400,000 active. AID 651635; also: nearly all actives have a fitted effect of over 40% in size
# TDP1 cell noCPT: qHTS for Inhibitors of human tyrosyl-DNA phosphodiesterase 1 (TDP1): qHTS in cells in absence of CPT; DT40 Tdp1-/- hTDP1 cells, no CPT, ATP luminescence, 48 h; Potency, µM (top dose mostly 46.2 µM), for the others: top-dose activity change, negative = growth inhibition, most hits filed as inhibitors; 15% of 420,000 active; AID 686978, 2013; also: % is scaled to controls: 0 for no effect and ±100 for the full control effect; nearly all actives have a fitted effect of over 55% in size
#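 A cellular qHTS used chicken DT40 cells lacking endogenous Tdp1 but carrying stably transfected human TDP1. Compounds were applied without camptothecin, and cell growth kinetics were judged by ATP-dependent luminescence after ≥48 hr.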
# HepG2 tox: kills HepG2 cells in TGF-b inhibitor counter-screen; HepG2 CAGA-GFP viability, ATP luminescence, 18 h; Potency, µM (series often up to 46.1 µM), inactives show at the highest dose activity change, negative = cytotoxicity, hits mostly cytotoxic; 0.76% of 410,000 active; AID 588856
#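 CellTiter-Glo luminescence gave cytotoxicity after 18 hours at 37 degrees C. The cells were HepG2 CAGA-GFP in 1% FBS DMEM, stimulated with 500 pg/mL TGF-beta after compound addition. %Activity was normalised to no-cell wells (complete cell-killing) and DMSO (no toxicity), and curves were fitted and classified.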
# DT40 TDP1 CPT: DT40-hTDP1 cell growth loss with CPT; AID 686979; 12% of 420,000 active; Potency, µM (highest dose often 46.2 µM), inactives show at the top dose activity change, negative = growth inhibition, usual class: inhibitors; chicken DT40 Tdp1-/-;hTDP1 cells + 20 nM CPT, ATP luminescence, 48 h; also: % is scaled to controls: 0 for no effect and ±100 for the full control effect; nearly all actives have a fitted effect of over 55% in size
#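 Chicken DT40 Tdp1-/- cells complemented with human TDP1, 400 cells/well, exposed to compounds plus 20 nM camptothecin for at least 48 h at 37 C; viability read as ATP content by CellTiter-Glo luminescence.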
# TGFb SMAD3 inh: inhibitors of TGF-b signaling; HepG2 CAGA-GFP TGF-b/SMAD3 reporter, GFP fluorescence, 18 h; TGF-beta stimulated, 500 pg/mL final; Potency, µM (top dose mostly 46.1 µM), for the others: at the top dose activity, negative = inhibition, hits mostly inhibitors; 1.2% of 410,000 active; AID 588855; also: % is scaled to controls: 0 for no effect and ±100 for the full control effect; nearly all actives have a fitted effect of over 65% in size
#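 TGF-beta reporter screen: HEPG2 CAGA-GFP, 1% FBS, 500 pg/mL TGF-beta final, 18 h; per-cell GFP summed per well; curves fitted and categorized by class.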
# Starred values were filed as active, the others as inactive; i = inactive; ? = inconclusive; . = not tested or not shown; ! = not confirmed by another sample; [ ] = remark or other dose. Compounds with a hit are over-represented: about 17% of the library has one in this group of screens. Calls follow the shape of the dose curve; as a rule, active = well fitted curve in the direction sought with a large enough effect; inconclusive = small, poorly fitted or top-dose-only effect, or another doubt; inactive = no such curve, though single readings can be large; an effect the other way counts as inactive or inconclusive. Potency is read from the fitted curve at half-maximal effect.
SMILES,ATXN2 expr inh,S2 tox,TDP1 cell noCPT,HepG2 tox,DT40 TDP1 CPT,TGFb SMAD3 inh
CCN(CC)C(=O)CSc1nc2c(c(-c3cccnc3)c1C#N)CCCC2,-1%,i,-28%,-1%,?,-10%
CC(C)[C@H]1COCCS(=O)(=O)N1Cc1cccc([N+](=O)[O-])c1,.,.,?,-37%,?,-6%
CCN(CCCNc1cc2c(c(N)c1S(=O)(=O)O)C(=O)c1ccccc1C2=O)c1ccccc1,.,?,18µM*,-18%,?,-9%
CCOC(=O)c1ccccc1NC(=O)CSc1ncc2c(n1)-c1ccccc1N(CC)S2(=O)=O,-3%,?,16µM*,-4%,?,3%
CCc1nn2c(=O)cc(COC(=O)c3cc(Cl)c(OC)c(OC)c3)nc2s1,.,i,?,-16%,?,-2%
Cc1ccc(-c2csc(NC(=O)c3c(C)noc3C)n2)cc1,-3%,i,9.2µM*,-43%,?,?
CCCCc1ccc(S(=O)(=O)N/N=C(/C)c2ccncc2)cc1,-19%,i,?,0%,16µM*,-19%
CCC1CCCCN1C(=O)c1ccc([N+](=O)[O-])o1 (centres undefined),-15%,i,-20%,-16%,?,-9%
OCCCNc1ncnc2c1[nH]c1ccccc12,-11%,i,-16%,-9%,-10%,2%
CC(C)OC(=O)CSc1nnc(COc2ccc([N+](=O)[O-])cc2)n1C,9%,.,4%,-10%,0%,4%
Cc1[nH]c2ccccc2c1C(=O)CN1CCN(C/C=C/c2ccccc2)CC1,-26%,i,18µM*,-11%,?,-6%
CC1(C)CC2(CC(c3ccccc3)c3ccc(O)cc3O2)NC(=S)N1 (centres undefined),-20%,i,9.2µM*,-36%,?,-29%
COc1ccccc1NC(=O)Cn1c(C)cc(=O)c2cccc(OC)c21,-11%,?,4.6µM*,-25%,2.9µM*,?
O=C1c2ccccc2C(=O)c2c(/C=C/N3CCCCC3)ccnc21,?,?,10µM*,3.5µM*,6.5µM*,?
Cc1cccc(C(=O)C2CCN(S(=O)(=O)c3cccc(C(=O)O)c3)CC2)c1,-10%,i,-18%,-64%,4%,?
CCOC(=O)C1=C(O)/C(=C/c2ccc(CNC(=O)C(=O)Nc3ccc(C)cc3)o2)N=C1C,?,?,6.5µM*,-11%,?,21%
O=C(Nc1ccc(F)c(Cl)c1)N1CCN2CCCCC2C1 (centres undefined),.,.,0%,-33%,5%,3%
COCCNC(=O)C(c1ccccc1C)N(C(=O)Cn1nnc2ccccc21)c1cccnc1 (centres undefined),-10%,i,-27%,2%,-4%,29%
CCOCCCNC(=S)NCCCNc1nc2c(C)cc(C)cc2cc1C#N,-7%,i,18µM*,13%,8.2µM*,?
O=C(NC1CCOc2ccccc21)c1ccc(Cl)nc1 (centres undefined),-3%,i,6%,3%,14%,16%
O=S(=O)(c1cccs1)N1CCN(c2ccc(O)cc2)CC1,?,?,2.6µM*,-2%,2.6µM*,0%
CCOc1ccc(-c2nn3c(-c4cc(-c5ccccc5)n[nH]4)nnc3s2)cc1,.,.,14µM*,-13%,16µM*,-8%
Cc1ncc2c(c1CNC(=O)c1ccc3c(c1)OCO3)CCN(C(=O)c1cc3ccccc3n1C)C2,.,i,-17%,.,-8%[9.04 µM],.
CCc1ccc(-c2nc(CN3CCCC(C(=O)N4CCN(c5cc(Cl)ccc5C)CC4)C3)c(C)o2)cc1 (centres undefined),20µM*,16µM*,3.3µM*,-43%,6.5µM*,?
CSc1ccc(C2NC(=O)CCC2[N+](=O)[O-])cc1 (centres undefined),13%,i,15%,10%,0%,-10%
SMILES,ATXN2 expr inh,S2 tox,TDP1 cell noCPT,HepG2 tox,DT40 TDP1 CPT,TGFb SMAD3 inh
Cc1ccccc1C(=O)Nc1nnc(-c2ccncc2)o1,-38%,i,?,-18%,-28%,-13%
CCCn1c2ccccc2c2cnn(CC(=O)NCCc3cc(OC)ccc3OC)c(=O)c21,-3%,?,16µM*,-25%,?,?
CCO/N=C(\C)c1c(O)c2ccccc2n(C)c1=O,-7%,i,0%,9%,12%,9%
CCOC(=O)c1c(NC(=O)C(=O)N/N=C/c2ccc(OCC)cc2)sc2c1CCCCC2,1%,?,?,-3%,?,-14%
Cc1ccc(N2C(=O)C(Cl)=C(Nc3c(C)n(C)n(-c4ccccc4)c3=O)C2=O)cc1,-1%,i,13µM*,1%,?,?
N#Cc1cc(C(=O)c2cc(Br)ccc2O)cn(C2CCCCC2)c1=O,?,?,20µM*,-16%,13µM*,?
O=c1oc(-c2cccc(Cl)c2)nc2c1cnn2-c1ccccc1,-15%,i,?,-8%,?,?
Cc1cccc(C(=O)NC(C(=O)Nc2ccc(S(=O)(=O)Nc3nccs3)cc2)C(C)C)c1 (centres undefined),11%,i,-3%,-1%,-9%,3%
Cn1c(=O)[nH]c(=O)c2c1nc(N1CCCCCC1)n2CCCSc1nc2ccccc2o1,-10%,i,29µM*,-1%,?,?
O=C(NCC1(N2CCCCC2)CCCC1)c1cnn(-c2nccc(-c3cccs3)n2)c1C1CC1,.,i,1%,.,7%[9.04 µM],.
Cc1ccccc1OCc1nc2c3cnn(-c4ccccc4Br)c3ncn2n1,.,.,?,-1%,?,.
O=C(Nc1cccc(S(=O)(=O)N2CCOCC2)c1)c1ccc2c(=O)n3c(nc2c1)CCCCC3,?,i,10µM*,-18%,13µM*,-22%
Cc1ccccc1CN1C(=O)[C@H]2Cc3c([nH]c4ccccc34)C(C)(C)N2C1=O,?,i,.,-12%,.,?
CC1(C(=O)NCc2ccco2)Cc2c(-c3cccc(C(F)(F)F)c3)ccnc2O1 (centres undefined),-23%,i,2.9µM*,-5%,2.6µM*,-10%
COC(=O)C1(Cc2ccc3c(c2)CCC3)Cc2ccc3c(c2C1=O)CCC3 (centres undefined),-17%,?,?,0%,21µM*,-8%
